Here are results for 36 molecules from PMC9911399, “Two distinct binding modes provide the RNA-binding protein RbFox with extraordinary sequence specificity”.

Substitutions are numbered along the chain they refer to; changes in the protein carry UniProt numbers. In all, about 16,000 sequences were measured (“ka relative to ugcaugu”: median about 0.096, highest 2% from about 0.35 on). Shown is part of a subset that was picked to be rich in the highest values.

The labels stand for the following.
T1: RBFOX1 RRM RbFoxmut (Fox-RRM*) (Homo sapiens, UniProt Q9NWB1 109-208, R118D;E147R;N151S;E152T)
T1 sequence: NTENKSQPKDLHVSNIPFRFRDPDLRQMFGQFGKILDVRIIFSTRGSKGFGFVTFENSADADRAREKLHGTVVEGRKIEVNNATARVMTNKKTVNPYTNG

B1: GCACCGG (DNA:RNA)
RNA: GGGAGACCGGAAUUCAGAUUGUCCGCACCGGUUAAAUCCCGUCGUAGCCACCA
DNA 1: CAATCTGAATTCCGGTCTCCC
DNA 2: TGGTGGCTACGACGGGATT
B2: GCAUCGG (DNA:RNA)
RNA: B1 RNA with C28U
DNA 1: CAATCTGAATTCCGGTCTCCC
DNA 2: TGGTGGCTACGACGGGATT
B3: GCAUCCG (DNA:RNA)
RNA: B1 RNA with C28U, G30C
DNA 1: CAATCTGAATTCCGGTCTCCC
DNA 2: TGGTGGCTACGACGGGATT
B4: GCAUCAA (DNA:RNA)
RNA: B1 RNA with C28U, G30A, G31A
DNA 1: CAATCTGAATTCCGGTCTCCC
DNA 2: TGGTGGCTACGACGGGATT
B5: GCACCGC (DNA:RNA)
RNA: B1 RNA with G31C
DNA 1: CAATCTGAATTCCGGTCTCCC
DNA 2: TGGTGGCTACGACGGGATT
B6: CGCAUCG (DNA:RNA)
RNA: B1 RNA with G25C, C26G, A27C, C28A, C29U, G30C
DNA 1: CAATCTGAATTCCGGTCTCCC
DNA 2: TGGTGGCTACGACGGGATT
B7: GCAUCUG (DNA:RNA)
RNA: B1 RNA with C28U, G30U
DNA 1: CAATCTGAATTCCGGTCTCCC
DNA 2: TGGTGGCTACGACGGGATT
B8: GCAUCAC (DNA:RNA)
RNA: B1 RNA with C28U, G30A, G31C
DNA 1: CAATCTGAATTCCGGTCTCCC
DNA 2: TGGTGGCTACGACGGGATT
B9: GCAUCGC (DNA:RNA)
RNA: B1 RNA with C28U, G31C
DNA 1: CAATCTGAATTCCGGTCTCCC
DNA 2: TGGTGGCTACGACGGGATT
B10: GAAUCGG (DNA:RNA)
RNA: B1 RNA with C26A, C28U
DNA 1: CAATCTGAATTCCGGTCTCCC
DNA 2: TGGTGGCTACGACGGGATT
B11: GCAAUCG (DNA:RNA)
RNA: B1 RNA with C28A, C29U, G30C
DNA 1: CAATCTGAATTCCGGTCTCCC
DNA 2: TGGTGGCTACGACGGGATT
B12: GCAUCAG (DNA:RNA)
RNA: B1 RNA with C28U, G30A
DNA 1: CAATCTGAATTCCGGTCTCCC
DNA 2: TGGTGGCTACGACGGGATT
B13: AGAGCGA (DNA:RNA)
RNA: B1 RNA with G25A, C26G, C28G, G31A
DNA 1: CAATCTGAATTCCGGTCTCCC
DNA 2: TGGTGGCTACGACGGGATT
B14: CCCUUUC (DNA:RNA)
RNA: B1 RNA with G25C, A27C, C28U, C29U, G30U, G31C
DNA 1: CAATCTGAATTCCGGTCTCCC
DNA 2: TGGTGGCTACGACGGGATT
B15: UACGGGG (DNA:RNA)
RNA: B1 RNA with G25U, C26A, A27C, C28G, C29G
DNA 1: CAATCTGAATTCCGGTCTCCC
DNA 2: TGGTGGCTACGACGGGATT
B16: CCGCCGG (DNA:RNA)
RNA: B1 RNA with G25C, A27G
DNA 1: CAATCTGAATTCCGGTCTCCC
DNA 2: TGGTGGCTACGACGGGATT
B17: AGGCCUA (DNA:RNA)
RNA: B1 RNA with G25A, C26G, A27G, G30U, G31A
DNA 1: CAATCTGAATTCCGGTCTCCC
DNA 2: TGGTGGCTACGACGGGATT
B18: AGAGUUC (DNA:RNA)
RNA: B1 RNA with G25A, C26G, C28G, C29U, G30U, G31C
DNA 1: CAATCTGAATTCCGGTCTCCC
DNA 2: TGGTGGCTACGACGGGATT
B19: GCGAGUG (DNA:RNA)
RNA: B1 RNA with A27G, C28A, C29G, G30U
DNA 1: CAATCTGAATTCCGGTCTCCC
DNA 2: TGGTGGCTACGACGGGATT
B20: AUCCGCA (DNA:RNA)
RNA: B1 RNA with G25A, C26U, A27C, C29G, G30C, G31A
DNA 1: CAATCTGAATTCCGGTCTCCC
DNA 2: TGGTGGCTACGACGGGATT
B21: AGCAUCC (DNA:RNA)
RNA: GGGAGACCGGAAUUCAGAUUGUCCAGCAUCCUUAAAUCCCGUCGUAGCCACCA
DNA 1: CAATCTGAATTCCGGTCTCCC
DNA 2: TGGTGGCTACGACGGGATT
B22: AGCACCG (DNA:RNA)
RNA: B21 RNA with U29C, C31G
DNA 1: CAATCTGAATTCCGGTCTCCC
DNA 2: TGGTGGCTACGACGGGATT
B23: GCACCGU (DNA:RNA)
RNA: B1 RNA with G31U
DNA 1: CAATCTGAATTCCGGTCTCCC
DNA 2: TGGTGGCTACGACGGGATT
B24: GCAUCGA (DNA:RNA)
RNA: B1 RNA with C28U, G31A
DNA 1: CAATCTGAATTCCGGTCTCCC
DNA 2: TGGTGGCTACGACGGGATT
B25: GCAUUGU (DNA:RNA)
RNA: B1 RNA with C28U, C29U, G31U
DNA 1: CAATCTGAATTCCGGTCTCCC
DNA 2: TGGTGGCTACGACGGGATT
B26: GCAUCGU (DNA:RNA)
RNA: B1 RNA with C28U, G31U
DNA 1: CAATCTGAATTCCGGTCTCCC
DNA 2: TGGTGGCTACGACGGGATT
B27: GCAUCCA (DNA:RNA)
RNA: B1 RNA with C28U, G30C, G31A
DNA 1: CAATCTGAATTCCGGTCTCCC
DNA 2: TGGTGGCTACGACGGGATT
B28: AGCAUCG (DNA:RNA)
RNA: B21 RNA with C31G
DNA 1: CAATCTGAATTCCGGTCTCCC
DNA 2: TGGTGGCTACGACGGGATT
B29: AGGAUGG (DNA:RNA)
RNA: B21 RNA with C27G, C30G, C31G
DNA 1: CAATCTGAATTCCGGTCTCCC
DNA 2: TGGTGGCTACGACGGGATT
B30: UCGUACU (DNA:RNA)
RNA: B21 RNA with A25U, G26C, C27G, A28U, U29A, C31U
DNA 1: CAATCTGAATTCCGGTCTCCC
DNA 2: TGGTGGCTACGACGGGATT
B31: GGAUGUU (DNA:RNA)
RNA: B1 RNA with C26G, C28U, C29G, G30U, G31U
DNA 1: CAATCTGAATTCCGGTCTCCC
DNA 2: TGGTGGCTACGACGGGATT
B32: GGGAUGU (DNA:RNA)
RNA: B21 RNA with A25G, C27G, C30G, C31U
DNA 1: CAATCTGAATTCCGGTCTCCC
DNA 2: TGGTGGCTACGACGGGATT
B33: GGGGAUG (DNA:RNA)
RNA: B1 RNA with C26G, A27G, C28G, C29A, G30U
DNA 1: CAATCTGAATTCCGGTCTCCC
DNA 2: TGGTGGCTACGACGGGATT
B34: GAGAUGU (DNA:RNA)
RNA: B21 RNA with A25G, G26A, C27G, C30G, C31U
DNA 1: CAATCTGAATTCCGGTCTCCC
DNA 2: TGGTGGCTACGACGGGATT
B35: CGGGAUG (DNA:RNA)
RNA: B21 RNA with A25C, C27G, A28G, U29A, C30U, C31G
DNA 1: CAATCTGAATTCCGGTCTCCC
DNA 2: TGGTGGCTACGACGGGATT
B36: GGGGGGA (DNA:RNA)
RNA: B1 RNA with C26G, A27G, C28G, C29G, G31A
DNA 1: CAATCTGAATTCCGGTCTCCC
DNA 2: TGGTGGCTACGACGGGATT

This experiment has as its target T1, RBFOX1 RRM RbFoxmut (Fox-RRM*). The experiment is described as follows: EMSA; HiTS-Eq, 1 nM pool, 10 min; buffer printed only for the single-RNA assays: 10 mM Tris pH 7.5, 150 mM NaCl, 3.4 mM EDTA, 0.001% NP-40, 30 C. Conditions: tags: His6 N-terminal (pET28a); label: 5' 32P. An outline of the steps: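 A pool of RNA with 7 randomized nucleotides, 5′-radiolabelled and with DNA-annealed flanks, was equilibrated at 1 nM for 10 min in 50 µL with purified RbFox RRM, wild type or mutant, across increasing protein concentrations. Free RNA was separated by 8% native PAGE, excised, reverse-transcribed, barcoded by PCR and sequenced. Relative association constants were obtained from read-count changes of each RNA species versus the control reaction and normalised to the cognate motif.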
Regarding B1, the binding signal was 0.102 KA relative to UGCAUGU.

B2: the binding signal is 0.454 KA relative to UGCAUGU.

Take B3: the binding signal is 0.351 KA relative to UGCAUGU.

Consider B4, for which the binding signal is 0.323 KA relative to UGCAUGU.

For B5, the binding signal was 0.139 KA relative to UGCAUGU.

Consider B6, for which the binding signal was 0.625 KA relative to UGCAUGU.

Regarding B7, the binding signal was 0.264 KA relative to UGCAUGU.

As for B8, the binding signal is 0.293 KA relative to UGCAUGU.

As to B9, the binding signal is 0.443 KA relative to UGCAUGU.

With B10, the binding signal was 0.186 KA relative to UGCAUGU.

In the case of B11, the binding signal was 0.0721 KA relative to UGCAUGU.

On to B12, for which the binding signal is 0.382 KA relative to UGCAUGU.

B13: the binding signal is 0.0748 KA relative to UGCAUGU.

Regarding B14, the binding signal was 0.0564 KA relative to UGCAUGU.

With B15, the binding signal is 0.0585 KA relative to UGCAUGU.

Consider B16, for which the binding signal is 0.0808 KA relative to UGCAUGU.

As to B17, the binding signal was 0.0817 KA relative to UGCAUGU.

For B18, the binding signal was 0.0781 KA relative to UGCAUGU.

Turning to B19, the binding signal was 0.184 KA relative to UGCAUGU.

For B20, the binding signal was 0.167 KA relative to UGCAUGU.

Consider B21, for which the binding signal is 0.237 KA relative to UGCAUGU.

In the case of B22, the binding signal was 0.104 KA relative to UGCAUGU.

On to B23, for which the binding signal is 0.172 KA relative to UGCAUGU.

As for B24, the binding signal was 0.675 KA relative to UGCAUGU.

Consider B25, for which the binding signal was 0.228 KA relative to UGCAUGU.

Consider B26, for which the binding signal was 0.578 KA relative to UGCAUGU.

For the molecule B27, the binding signal was 0.338 KA relative to UGCAUGU.

Take B28: the binding signal was 0.437 KA relative to UGCAUGU.

For the molecule B29, the binding signal is 0.177 KA relative to UGCAUGU.

Turning to B30, the binding signal is 0.0912 KA relative to UGCAUGU.

Consider B31, for which the binding signal is 0.213 KA relative to UGCAUGU.

For the molecule B32, the binding signal is 0.373 KA relative to UGCAUGU.

Turning to B33, the binding signal is 0.612 KA relative to UGCAUGU.

On to B34, for which the binding signal is 0.15 KA relative to UGCAUGU.

With B35, the binding signal is 0.296 KA relative to UGCAUGU.

With B36, the binding signal is 0.082 KA relative to UGCAUGU.
